Compound activity deposited in PubChem by National Center for Advancing Translational Sciences (NCATS).
Pf growth 48h: P. falciparum growth inhibition at 48 hours (one generation); actives 5.9% (n = 310,000); Potency, µM (doses to about 28.7 µM), usual class: inhibitors; P. falciparum luciferase growth in erythrocytes, 48 h; AID 504832
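Cell-based growth assay: transgenic P. falciparum expressing firefly luciferase, cultured in red cells within RPMI 1640 containing 0.5% w/v Albumax, 24 mM bicarbonate and gentamycin. A drop in luciferase activity indicates inhibition.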
Sm TGR inh: S. mansoni TGR enzyme inhibition; purified TGR, DTNB reduction, TNB absorbance 405 nm; AID 485364; actives 3% (n = 360,000); Q962Y6; Potency, µM (top dose mostly 114 µM), hits mostly inhibitors; further: nearly all actives have a fitted effect of over 60% in size
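TGR 20 nM + NADPH 100 uM (dispensed conc.), cpd preinc 15 min RT; start with NADPH (500 uM addition) then DTNB (15 mM addition). Kinetic TNB absorbance, 405 nm filter. Four-parameter Hill fit across titration.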
Pf growth 96h: P. falciparum growth inhibition at 96 hours. Potency, µM (titrated, usually from 28.7 µM), most hits filed as inhibitors. AID 504834. P. falciparum luciferase reporter growth, 96 h. actives 6.9% (n = 320,000)
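P. falciparum expressing integrated firefly luciferase grown in erythrocytes (2% hematocrit, 0.05% parasitemia final) with compounds for 96 hours at 37 C, 5% CO2. Growth inhibition read as loss of luminescence after adding luciferase detection reagent.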
SARS PLpro yeast: SARS-CoV PLP inhibition in yeast | S. cerevisiae expressing SARS-CoV PLpro, growth rescue | Potency, µM (doses to about 32.9 µM), hits mostly activators | actives 0.19% (n = 330,000) | AID 485353; calls by dose curve; further: nearly all actives have a fitted effect of over 55% in size
Each line names hits and unclear results; the compound was inactive in the other large screens. Compounds with a hit are over-represented: about 12% of the library has one in this group of screens. Unless noted, the call rests on the fitted dose curve; in most records, active means well fitted curve in the direction sought with a large enough effect; inconclusive means small, poorly fitted or top-dose-only effect, or another doubt; inactive means no such curve, though single readings can be large; an effect the other way counts as inactive or inconclusive.

O=C1NC(=Nc2ccccc2Cl)SC1(CO)CO	Pf growth 96h 13.1µM
O=C(NCC(c1ccc(F)cc1)N1CCOCC1)c1ccc(-c2ccccc2)cc1 (centres undefined)	none (no result: Pf growth 48h, Sm TGR inh, Pf growth 96h)
Cc1ccc(S(=O)(=O)NCC(c2ccccc2)N2CCN(c3ccc(F)cc3)CC2)cc1 (centres undefined)	Pf growth 48h inconclusive, Pf growth 96h inconclusive
NS(=O)(=O)c1cc(-c2nn[nH]n2)c(NCc2cccs2)cc1Cl	Pf growth 96h 12µM (no result: Sm TGR inh, SARS PLpro yeast)
CN(C)[C@@H]1C(=O)C(C(=O)NCN2CCCC2)=C(O)[C@@]2(O)C(=O)C3=C(O)c4c(O)cccc4[C@@](C)(O)C3CC12 (some centres undefined)	Sm TGR inh 7.9µM, SARS PLpro yeast inconclusive
CCCC(NC(=O)C(C)N1CCN(S(=O)(=O)c2ccccc2)CC1)c1ccccc1 (centres undefined)	Pf growth 96h 10µM
Cc1nc2cc(-c3ccccc3)nn2c(C)c1CCC(=O)NCc1ccco1	Sm TGR inh inconclusive, Pf growth 96h inconclusive (no result: Pf growth 48h)
CCN(C[C@H]1N[C@@](Cc2ccccc2)(C(=O)OC)[C@H]2C(=O)N(C)C(=O)[C@@H]12)S(=O)(=O)c1ccc(-c2ccccc2)cc1	none (no result: Pf growth 48h, Sm TGR inh, Pf growth 96h)
O=C(CCC1N=C2c3ccccc3N=C(SCc3ccc(Cl)cc3)N2C1=O)NCc1ccco1 (centres undefined)	Pf growth 48h inconclusive, Sm TGR inh inconclusive
COc1cc(Cl)c(C)cc1Nc1nc2ccccc2n2cnnc12	none (no result: Pf growth 48h, Pf growth 96h, SARS PLpro yeast)
N#CC1=C2N=C(N)c3ccccc3N2C2=C(C(=O)CCC2)C1c1ccc(Cl)cc1 (centres undefined)	Pf growth 48h inconclusive
COc1ccc(C(C)=O)cc1COC(=O)c1ccc2ccccc2n1	Sm TGR inh 25µM
COc1ccc(Oc2nc(SC)nc3ccccc23)cc1	none
O=S(=O)(NCCS(=O)(=O)N1CCN(c2cccc(Cl)c2)CC1)c1ccc(F)cc1	none (no result: Pf growth 48h, Pf growth 96h, SARS PLpro yeast)
Cc1ccc(C(C(=O)NC2CCCCC2)N2CCN(C(=O)c3ccco3)CC2)cc1 (centres undefined)	Pf growth 48h 11.7µM
COCCCN(C(=O)CCOc1ccccc1C)c1c(N)n(Cc2ccccc2)c(=O)[nH]c1=O	Pf growth 48h 13.1µM, Pf growth 96h inconclusive
O=C(CCc1ccc(O)c(O)c1)N/N=C/c1ccc2c(c1)OCO2	Pf growth 48h inconclusive, Sm TGR inh 11µM, Pf growth 96h inconclusive
CCOC(=O)N1CCN(S(=O)(=O)c2ccc(Br)s2)CC1	none
CCOc1ccc(CN2CCN(C(=O)Cc3ccccc3)CC2)cc1	Pf growth 96h 6.57µM
CCOC(=O)C1CCN(C(C(=O)NC2CCCC2)c2ccc(C)cc2)CC1 (centres undefined)	Pf growth 96h 10.4µM (no result: Pf growth 48h)
CCOc1ccccc1NC(=O)C(NCC1(N2CCCCC2)CCCCC1)c1ccccc1 (centres undefined)	Pf growth 48h inconclusive, Pf growth 96h 3.7µM
COc1ccc(S(=O)(=O)N2CCCCCC2)cc1NC(=O)c1c2c(nc3ccccc13)CCN(Cc1ccccc1)C2	Pf growth 48h 1.47µM, Pf growth 96h 1.47µM
Cc1cc(C(=O)COC(=O)c2ccc(N)c([N+](=O)[O-])c2)c(C)n1-c1ccc2c(c1)OCO2	Pf growth 48h 13µM, Pf growth 96h 4.7µM
CC(C)c1ccc(S(=O)(=O)N2CCN(C(C)C(=O)Nc3ccccc3-c3ccccc3)CC2)cc1 (centres undefined)	Pf growth 48h 9.3µM, Pf growth 96h 5.2µM
CCN(CC)c1ccc2ccc(=O)oc2c1	Pf growth 96h 9.28µM
CC(=O)N1CCc2[nH]c3ccccc3c2C1	Pf growth 96h inconclusive
Cc1ccccc1-c1nc(CN(Cc2c(C)nn(C)c2C)C2CC2)c(C)o1	Pf growth 48h 12µM (no result: Sm TGR inh)
Cc1cc(C)cc(NC(=O)CSc2nnc(-c3cc4occc4n3C)n2-c2ccccc2C)c1	none (no result: Pf growth 48h, Pf growth 96h, SARS PLpro yeast)
COc1ccc(-c2nc(C)c(CCNC(=O)C(=O)Nc3ccccc3C#N)s2)cc1OC	none (no result: Pf growth 48h, Pf growth 96h, SARS PLpro yeast)
Cc1ccc(S(=O)(=O)N2C[C@@H]3[C@H]4CC[C@H](C4)[C@@H]3[C@@H](C)[C@H]2c2ccn(Cc3ccccc3)c2)cc1	none (no result: Pf growth 48h, Sm TGR inh, Pf growth 96h)
CCOC(=O)c1c(NC(=O)C(Sc2ccccc2)c2ccccc2)sc(C(=O)N(C)C)c1C (centres undefined)	Pf growth 48h 3.29µM, Pf growth 96h inconclusive, SARS PLpro yeast inconclusive
COC(=O)C1=C(c2ccc(OC(F)(F)F)cc2)C[C@@H]2CC[C@H]1N2C(=O)NC1CC1	Pf growth 48h inconclusive, Pf growth 96h 5.86µM
CC(C)(C)OC(=O)c1c(N)n(Cc2ccco2)c2nc3ccccc3nc12	Sm TGR inh 28µM, Pf growth 96h inconclusive (no result: Pf growth 48h)
O=c1cc(Cl)[nH]n(-c2ccccc2)c1=O	Pf growth 96h inconclusive
O=C(c1ccc(S(=O)(=O)N2CCCC2)cc1)N1CCCCCC1	Pf growth 48h inconclusive
O=C(CN1CCN(S(=O)(=O)c2ccc(Br)cc2)CC1)Nc1ccc2c(c1)OCCO2	Pf growth 48h inconclusive, Pf growth 96h inconclusive
Cc1cccc(NC(=O)C2C3C=CC(O3)C2C(=O)O)c1 (centres undefined)	Sm TGR inh 11µM, Pf growth 96h inconclusive
O=C(CN1CCN(S(=O)(=O)c2ccc(F)cc2)CC1)Nc1cc(C(F)(F)F)ccc1Cl	Pf growth 48h inconclusive, Pf growth 96h inconclusive
FC(F)(F)c1cc(N2CCNCC2)c2ccccc2n1	none
COc1ccc(-c2cc(C(=O)Nc3c(C)n(C)n(-c4ccccc4)c3=O)no2)cc1	Pf growth 48h inconclusive, Pf growth 96h 8.3µM
FC(F)(F)c1cc(N2CCN(Cc3ccccc3)CC2)c2ccccc2n1	Pf growth 48h inconclusive, Pf growth 96h 9.28µM
CCOc1ccc(NC(=O)N2CC=C(c3c[nH]c4ccccc34)CC2)cc1	none (no result: Pf growth 48h, Pf growth 96h, SARS PLpro yeast)
CCOC(=O)C1CCN(S(=O)(=O)c2cc(C(=O)N3CCCCC3)ccc2OC)CC1	Pf growth 48h inconclusive, SARS PLpro yeast inconclusive
Clc1ccc(CCNc2nc3cc(Cl)c(Cl)cc3n3cnnc23)cc1	none (no result: Pf growth 48h, Pf growth 96h, SARS PLpro yeast)
O=C(c1cc2nc(-c3ccc(F)cc3)cc(C(F)(F)F)n2n1)N1CCCCC1c1cccnc1 (centres undefined)	Pf growth 48h 3.7µM
CCOc1ccc(CNC(=O)C2Cc3cc(S(=O)(=O)N4CCCCC4)ccc3N2C(C)=O)cc1 (centres undefined)	Pf growth 96h 10µM
COc1ccc(C(C)=O)cc1COC(=O)c1cccnc1SC	Sm TGR inh 3.2µM
CCc1nc(SCC(=O)NNC(=O)C(C)C)c2ccccc2n1	Pf growth 48h inconclusive, Pf growth 96h 12µM
COC(=O)NC(NC(=S)Nc1ccc([N+](=O)[O-])cc1)C(Cl)(Cl)Cl (centres undefined)	Pf growth 48h 12µM, Sm TGR inh 20µM
O=C(Nc1ccc(N2CCCC2)c(S(=O)(=O)Nc2cccc(C(F)(F)F)c2)c1)c1cccs1	Pf growth 48h inconclusive, Pf growth 96h 15µM
COc1ccc(N2C(=O)CC(N3CCC(c4nc5ccccc5[nH]4)CC3)C2=O)cc1 (centres undefined)	Sm TGR inh 39.8µM, Pf growth 96h inconclusive (no result: Pf growth 48h)
C=C1C(=O)O[C@@]23[C@H]1CC[C@@H](C)[C@@H]2CC[C@@]1(C)O[C@@H]31	none (no result: Pf growth 48h, Sm TGR inh, Pf growth 96h)
